Measured values: ChEMBL document CHEMBL1961873, “Compounds: GSK PKIS; Assays: Nanosyn kinase panel” (2012)
Where “and” joins values, the source holds several entries; their conditions need not be identical. Equal entries are not always repeated.

Columns and labels:
[1] = tested on: Proto-oncogene tyrosine-protein kinase receptor Ret (Homo sapiens), P07949 [Y791F]; settings: at 1 µM
[2] = biological target: Macrophage-stimulating protein receptor (Homo sapiens) (UniProt Q04912); settings: at 0.1 µM
[3] = biological target: Macrophage-stimulating protein receptor (Homo sapiens) (UniProt Q04912); settings: at 1 µM
[4] = biological target: Proto-oncogene tyrosine-protein kinase ROS (Homo sapiens) (UniProt P08922); settings: at 0.1 µM
[5] = biological target: Proto-oncogene tyrosine-protein kinase ROS (Homo sapiens) (UniProt P08922); settings: at 1 µM
[6] = biological target: Proto-oncogene tyrosine-protein kinase Src (Homo sapiens) (UniProt P12931); settings: at 0.1 µM
[7] = biological target: Proto-oncogene tyrosine-protein kinase Src (Homo sapiens) (UniProt P12931); settings: at 1 µM
[8] = biological target: Tyrosine-protein kinase Srms (Homo sapiens) (UniProt Q9H3Y6); settings: at 0.1 µM
[9] = biological target: Tyrosine-protein kinase Srms (Homo sapiens) (UniProt Q9H3Y6); settings: at 1 µM
[10] = biological target: Tyrosine-protein kinase SYK (Homo sapiens) (UniProt P43405); settings: at 0.1 µM;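 note: reported percentages are mean inhibition values for SYK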

Chain of Macrophage-stimulating protein receptor (Homo sapiens) (Q04912 25-304 limits assumed): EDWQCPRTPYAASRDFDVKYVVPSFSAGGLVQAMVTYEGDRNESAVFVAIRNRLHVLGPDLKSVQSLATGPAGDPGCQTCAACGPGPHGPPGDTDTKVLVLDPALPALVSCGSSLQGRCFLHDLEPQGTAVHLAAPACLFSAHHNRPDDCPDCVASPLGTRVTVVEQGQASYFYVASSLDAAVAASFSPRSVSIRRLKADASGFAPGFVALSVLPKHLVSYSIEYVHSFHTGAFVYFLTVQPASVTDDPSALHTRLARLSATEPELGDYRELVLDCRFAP
Chain of Macrophage-stimulating protein receptor (Homo sapiens) (Q04912 310-1400 limits assumed): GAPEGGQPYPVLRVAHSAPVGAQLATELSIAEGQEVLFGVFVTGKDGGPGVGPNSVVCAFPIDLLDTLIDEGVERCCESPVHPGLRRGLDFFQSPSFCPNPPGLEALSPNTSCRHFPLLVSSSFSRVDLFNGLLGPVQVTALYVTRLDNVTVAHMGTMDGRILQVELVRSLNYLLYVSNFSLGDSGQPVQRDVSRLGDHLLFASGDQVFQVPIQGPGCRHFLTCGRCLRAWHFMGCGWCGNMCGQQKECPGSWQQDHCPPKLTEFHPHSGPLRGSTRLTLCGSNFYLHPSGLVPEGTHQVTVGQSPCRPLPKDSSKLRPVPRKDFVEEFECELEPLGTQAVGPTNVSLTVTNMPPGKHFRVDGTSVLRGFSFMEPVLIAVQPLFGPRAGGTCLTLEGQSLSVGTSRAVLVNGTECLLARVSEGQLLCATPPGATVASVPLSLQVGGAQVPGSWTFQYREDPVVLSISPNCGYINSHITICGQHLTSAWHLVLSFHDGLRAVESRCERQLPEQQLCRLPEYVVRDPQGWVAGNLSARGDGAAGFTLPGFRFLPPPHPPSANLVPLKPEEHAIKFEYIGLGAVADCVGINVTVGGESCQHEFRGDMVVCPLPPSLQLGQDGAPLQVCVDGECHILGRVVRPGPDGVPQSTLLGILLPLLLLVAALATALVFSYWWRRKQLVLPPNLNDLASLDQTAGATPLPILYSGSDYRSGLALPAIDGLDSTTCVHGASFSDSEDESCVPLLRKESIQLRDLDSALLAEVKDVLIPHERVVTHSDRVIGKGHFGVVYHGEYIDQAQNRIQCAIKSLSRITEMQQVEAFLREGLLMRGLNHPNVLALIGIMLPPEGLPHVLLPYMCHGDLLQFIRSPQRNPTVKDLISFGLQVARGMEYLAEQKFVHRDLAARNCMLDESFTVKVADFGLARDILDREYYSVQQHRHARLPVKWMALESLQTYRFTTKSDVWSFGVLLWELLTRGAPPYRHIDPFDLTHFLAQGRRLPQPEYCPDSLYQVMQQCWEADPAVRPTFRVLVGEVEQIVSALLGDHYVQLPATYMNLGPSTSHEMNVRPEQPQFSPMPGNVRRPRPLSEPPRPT
Chain of Proto-oncogene tyrosine-protein kinase ROS (Homo sapiens) (P08922 whole entry): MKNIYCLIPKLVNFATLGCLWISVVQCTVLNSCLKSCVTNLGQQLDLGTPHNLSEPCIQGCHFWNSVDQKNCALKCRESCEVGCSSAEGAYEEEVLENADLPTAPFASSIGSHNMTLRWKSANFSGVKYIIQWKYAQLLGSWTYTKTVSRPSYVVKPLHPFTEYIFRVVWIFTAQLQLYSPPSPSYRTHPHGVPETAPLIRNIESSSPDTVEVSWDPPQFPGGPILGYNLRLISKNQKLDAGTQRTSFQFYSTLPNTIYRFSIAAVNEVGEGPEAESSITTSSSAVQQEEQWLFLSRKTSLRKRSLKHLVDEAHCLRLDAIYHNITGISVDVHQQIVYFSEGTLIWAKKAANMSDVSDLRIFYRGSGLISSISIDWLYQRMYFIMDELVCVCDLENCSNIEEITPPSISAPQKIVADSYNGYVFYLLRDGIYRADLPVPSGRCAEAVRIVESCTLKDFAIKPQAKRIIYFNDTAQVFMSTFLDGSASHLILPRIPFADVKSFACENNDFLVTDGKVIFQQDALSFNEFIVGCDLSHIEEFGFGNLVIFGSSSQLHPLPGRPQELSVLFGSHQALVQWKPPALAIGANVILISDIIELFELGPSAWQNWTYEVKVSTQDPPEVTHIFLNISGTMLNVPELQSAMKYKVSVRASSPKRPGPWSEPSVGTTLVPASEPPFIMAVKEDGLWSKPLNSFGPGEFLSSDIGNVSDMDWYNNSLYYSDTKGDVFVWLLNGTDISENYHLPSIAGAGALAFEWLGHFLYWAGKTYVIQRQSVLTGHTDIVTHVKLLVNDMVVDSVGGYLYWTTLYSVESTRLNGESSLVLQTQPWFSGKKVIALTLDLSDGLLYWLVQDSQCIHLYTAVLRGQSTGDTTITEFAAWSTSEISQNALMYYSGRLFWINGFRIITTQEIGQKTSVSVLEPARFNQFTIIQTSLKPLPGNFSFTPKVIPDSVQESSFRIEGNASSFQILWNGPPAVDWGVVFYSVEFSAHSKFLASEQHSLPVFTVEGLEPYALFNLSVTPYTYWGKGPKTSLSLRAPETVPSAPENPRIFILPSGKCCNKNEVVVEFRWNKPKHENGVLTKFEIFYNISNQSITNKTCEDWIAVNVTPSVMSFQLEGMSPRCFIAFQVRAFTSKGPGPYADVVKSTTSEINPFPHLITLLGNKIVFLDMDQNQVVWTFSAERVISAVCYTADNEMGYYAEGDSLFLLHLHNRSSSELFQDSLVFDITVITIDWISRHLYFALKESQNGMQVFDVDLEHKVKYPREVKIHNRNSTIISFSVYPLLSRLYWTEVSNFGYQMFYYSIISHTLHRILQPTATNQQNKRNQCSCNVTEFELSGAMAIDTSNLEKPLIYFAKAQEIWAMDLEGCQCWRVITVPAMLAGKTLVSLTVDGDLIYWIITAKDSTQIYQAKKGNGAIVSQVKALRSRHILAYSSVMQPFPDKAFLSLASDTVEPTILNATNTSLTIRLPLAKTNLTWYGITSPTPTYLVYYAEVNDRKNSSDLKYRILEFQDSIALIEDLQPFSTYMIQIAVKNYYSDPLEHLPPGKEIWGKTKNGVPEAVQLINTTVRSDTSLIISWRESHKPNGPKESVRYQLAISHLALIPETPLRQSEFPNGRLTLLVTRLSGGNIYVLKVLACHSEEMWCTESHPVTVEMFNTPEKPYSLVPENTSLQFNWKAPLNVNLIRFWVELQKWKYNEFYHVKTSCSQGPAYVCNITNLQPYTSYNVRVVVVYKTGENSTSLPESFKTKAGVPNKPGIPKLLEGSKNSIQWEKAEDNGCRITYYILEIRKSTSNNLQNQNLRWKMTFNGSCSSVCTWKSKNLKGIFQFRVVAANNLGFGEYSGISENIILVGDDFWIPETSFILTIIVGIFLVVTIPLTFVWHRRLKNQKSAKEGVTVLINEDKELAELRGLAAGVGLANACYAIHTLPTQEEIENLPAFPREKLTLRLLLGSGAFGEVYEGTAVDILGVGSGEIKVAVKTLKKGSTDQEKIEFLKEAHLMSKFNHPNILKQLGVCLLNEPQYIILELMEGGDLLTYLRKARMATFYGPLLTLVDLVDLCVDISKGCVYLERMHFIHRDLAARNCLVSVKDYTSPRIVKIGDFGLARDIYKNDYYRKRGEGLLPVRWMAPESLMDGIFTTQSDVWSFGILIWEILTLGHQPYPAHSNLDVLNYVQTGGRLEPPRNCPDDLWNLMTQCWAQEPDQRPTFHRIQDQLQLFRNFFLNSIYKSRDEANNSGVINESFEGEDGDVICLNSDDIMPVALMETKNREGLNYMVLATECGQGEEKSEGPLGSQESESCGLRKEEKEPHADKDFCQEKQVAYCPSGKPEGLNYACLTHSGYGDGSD
Chain of Proto-oncogene tyrosine-protein kinase Src (Homo sapiens) (P12931 2-536 limits assumed): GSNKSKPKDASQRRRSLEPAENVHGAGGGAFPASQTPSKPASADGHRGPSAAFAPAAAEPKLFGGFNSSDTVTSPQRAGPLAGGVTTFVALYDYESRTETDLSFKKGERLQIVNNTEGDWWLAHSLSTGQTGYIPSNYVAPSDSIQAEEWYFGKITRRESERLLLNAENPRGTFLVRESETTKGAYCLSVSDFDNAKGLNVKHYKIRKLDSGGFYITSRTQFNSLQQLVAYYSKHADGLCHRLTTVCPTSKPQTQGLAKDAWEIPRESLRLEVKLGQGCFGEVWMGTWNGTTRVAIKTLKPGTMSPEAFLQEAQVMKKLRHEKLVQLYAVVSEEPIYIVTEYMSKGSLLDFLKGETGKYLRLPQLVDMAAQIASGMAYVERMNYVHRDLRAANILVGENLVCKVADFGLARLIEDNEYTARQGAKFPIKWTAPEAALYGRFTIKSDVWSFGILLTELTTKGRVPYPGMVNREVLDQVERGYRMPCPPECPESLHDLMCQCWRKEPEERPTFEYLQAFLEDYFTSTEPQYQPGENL
Chain of Tyrosine-protein kinase Srms (Homo sapiens) (Q9H3Y6 whole entry): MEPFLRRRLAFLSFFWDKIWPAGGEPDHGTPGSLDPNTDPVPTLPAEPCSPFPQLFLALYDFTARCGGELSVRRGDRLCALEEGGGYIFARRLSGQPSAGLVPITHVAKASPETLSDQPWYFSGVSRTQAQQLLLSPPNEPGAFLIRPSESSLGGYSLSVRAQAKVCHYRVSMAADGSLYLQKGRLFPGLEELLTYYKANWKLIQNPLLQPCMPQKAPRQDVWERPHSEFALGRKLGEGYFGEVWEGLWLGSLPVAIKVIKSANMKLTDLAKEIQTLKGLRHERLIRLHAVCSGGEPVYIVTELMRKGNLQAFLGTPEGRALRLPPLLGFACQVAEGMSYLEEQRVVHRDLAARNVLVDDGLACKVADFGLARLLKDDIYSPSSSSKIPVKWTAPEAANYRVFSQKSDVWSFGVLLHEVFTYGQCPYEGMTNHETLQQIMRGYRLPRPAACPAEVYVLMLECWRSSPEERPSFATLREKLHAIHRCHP

Structure (SMILES) | inhibition [1] | inhibition [2] | inhibition [3] | inhibition [4] | inhibition [5] | inhibition [6] | inhibition [7] | inhibition [8] | inhibition [9] | inhibition [10]
Cc1c2ccc(N(C)c3ccnc(Nc4cccc(S(N)(=O)=O)c4)n3)cc2nn1C | 80.3% | 2.6% | 9.61% | 38.7% | 78.1% | 40.5% | 82.8% | 1.27% | 17.6% | -4.22%
CC1=C(C(=O)Nc2ccc3[nH]nc(C)c3c2)C(c2ccc(C(F)(F)F)cc2)CC(=O)N1 (stereo not given) | 38.1% | 5.1% | 23.9% | 4.15% | 17.6% | 1.6% | 22.7% | 0.76% | -1.98% | -4.6%
CN(c1ccc(NC(=O)NCCN2CCOCC2)cc1)c1ccnc(Nc2ccc(CS(C)(=O)=O)cc2)n1 | 73.6% | 4.51% | 15.6% | 9.47% | 43.5% | 4.5% | 18.4% | -1.89% | 1.22% | -3.19%
c1ccc(-c2n[nH]cc2-c2ccnc(-c3ccc(OCCn4ccnc4)cc3)c2)nc1 | 19.1% | 3.8% | 3.01% | 3.08% | 10.7% | -2.63% | 8.69% | 0.16% | 3.94% | -0.7%
CS(=O)(=O)Nc1ccc(-c2cc(-c3ccccc3)cc(C(N)=O)c2N)cc1 | 3.96% | -0.02% | -1.34% | 4.8% | 6.51% | 2.73% | 4.51% | -2.19% | -2.04% | -0.83%
CN1CCC(C(=O)Nc2n[nH]c3nc(-c4ccc(O)cc4)c(Br)cc23)CC1 | 20.8% and 5.43% | -1.02% and 7.11% | 6.18% and 11.8% | 5.2% and 4.89% | 10.4% and 1.96% | 6.76% and 6.26% | 9.87% and 8.29% | -2.12% and 1.04% | -1.75% and -1% | -0.18% and 0.92%
CCOc1ccc2c(-c3ccnc(Nc4cc(OC)cc(C(F)(F)F)c4)n3)cnn2n1 | 5.26% | 8% | 7.47% | 4.18% | 20.7% | -3.54% | 16.3% | 2.39% | 4.4% | -3.45%
COc1c(C(N)=O)cc(-c2ccc(Cl)cc2)cc1-c1ccc(S(N)(=O)=O)cc1 | 7.43% | 6.88% | 6.97% | 12.2% | 14.6% | 10.9% | 14.6% | -1.8% | -2.15% | 1.78%
Nc1ncnc2occ(-c3ccc(NC(=O)Nc4cc(C(F)(F)F)ccc4F)cc3)c12 | 85.5% and 86.1% | 6.58% and -2.93% | 12.2% and 2.9% | 4.91% and 3.1% | 28.1% and 13.7% | 10.1% and 1.77% | 48.3% and 31.9% | 0.41% and -0.6% | 0.84% and 0.62% | -4.8% and -1.07%
OCCCNc1nccc(-c2c(-c3ccc(F)cc3)nn3cc(C(F)(F)F)ccc23)n1 | 6.1% | 0.58% | 1.65% | 4.09% | 6.03% | 5.06% | 8.49% | -0.48% | -0.71% | 5.03%
CS(=O)(=O)Nc1ccc(-c2ccc3c(NC(=O)C4CC4)n[nH]c3c2)cc1 | 6.93% | 1.04% | 7.91% | 11.3% | 11.7% | -4.32% | 8.03% | -0.44% | 0.5% | -4.62%
O=C(Nc1n[nH]c2nnc(-c3cccnc3)cc12)C1CC1 | 3.64% | -2.07% | -3.95% | -0.02% | 1.38% | 0.98% | 2.5% | 2.39% | 0.54% | 1.35%
CN1CCN(Cc2ccc(-c3cc4ncnc(Nc5ccc(OCc6cccc(F)c6)c(Cl)c5)c4s3)o2)CC1 | 11.4% and 17.4% | 3.2% and 3.55% | 10.2% and 6.54% | 3.07% and 6.46% | 6.26% and 12.4% | 4.74% | 13.4% and 18.3% | -1.16% and -1.22% | 0.02% and -0.37% | 0.19% and -1.76%
COc1ccccc1-c1cc(/C=C2\C(=O)Nc3ncc(Br)cc32)cc(Br)c1O | 13.2% | 2.48% | 7.63% | 7.94% | 26.1% | 4.87% | 17.1% | 2.16% | 14.7% | -6.56%
FC(F)(F)CNc1nccc(-c2cnn3ncccc23)n1 | 2.92% | 1.76% | -1.8% | -0.19% | 2.27% | 3.96% | 3.98% | -5.51% | -3.04% | -0.18%
COC(=O)Nc1nc2cc(Oc3ccc(NC(=O)Nc4ccccc4)cc3)ccc2[nH]1 | 25.8% | 7.21% | 8.17% | 2.15% | 2.86% | 5.93% | 7.76% | 0.48% | -1.09% | -5.19%

Structure (SMILES) | inhibition [1] | inhibition [2] | inhibition [3] | inhibition [4] | inhibition [5] | inhibition [6] | inhibition [7] | inhibition [8] | inhibition [9] | inhibition [10]
NS(=O)(=O)c1ccc(N/N=C2\C(=O)Nc3cccc(CCc4ccncc4)c32)cc1 | 29.1% | -0.73% | 5.76% | 3% | 9.09% | 3.83% | 9.5% | 1.9% | 1.2% | 0.03%
CS(=O)(=O)CCNCc1ccc(-c2ccc3ncnc(Nc4ccc(OCc5cccc(C(F)(F)F)c5)cc4)c3c2)o1 | 6.5% | -1.41% | 3.05% | 6.2% | 8.72% | 9.03% | 15.8% | -3.48% | -3.22% | -1.19%
CS(=O)(=O)CCNCc1ccc(-c2ccc3ncnc(Nc4ccc(OCc5ccccc5)cc4)c3c2)o1 | 9.58% | 2.59% | 3.8% | 1.11% | 8.89% | 9.13% | 12.5% | -0.68% | 2.59% | 1.7%
Nc1nonc1-c1nc2cnccc2n1C1CC1 | 6.05% and 3.67% | -0.62% and 3.72% | 9.46% and 1.74% | 7.08% and 4.44% | 15.1% and 14.1% | 3.78% and -1.17% | 8.03% and 5.68% | -1.43% and -0.81% | 0.98% and 0.04% | 1.89% and -3.36%
CS(=O)(=O)CCNCc1ccoc1-c1ccc2ncnc(Nc3ccc(OCc4ccccc4)cc3)c2c1 | 9.63% | 1.78% | -1.8% | 0.39% | 2% | 3.56% | 4.6% | -1.68% | -0.79% | -2.93%
O=C1Nc2ccccc2/C1=C1\CCc2cc(O)ccc21 | 64.6% | 5.94% | 2.23% | 10.8% | 18.6% | -0.52% | 15.2% | -1.04% | -4.06% | -8.61%
CN(C)CCNC(=O)Nc1ccc(N(C)c2ccnc(Nc3ccc(CS(C)(=O)=O)cc3)n2)cc1 | 23.3% | 3.87% | 7.76% | 15.3% | 78% | 4.55% | 14.4% | -2.02% | -0.56% | -4.06%
Fc1ccc(Nc2nccc(-c3c(-c4ccc(C(F)(F)F)cc4)nn4ncccc34)n2)cc1F | 4.13% | -2.05% | 4.5% | 6.56% | 8.15% | -0.44% | 6.45% | 0.3% | -1.61% | -5.43%
c1cnn2ncc(-c3ccnc(NCCCN4CCOCC4)n3)c2c1 | 0.64% | 7.49% | 0.88% | 5.24% | 8.64% | 2.26% | 5.93% | 0.14% | 1.41% | -6.13%
COc1cc2c(cc1Nc1nc(Nc3cccc(F)c3C(N)=O)c3cc[nH]c3n1)N(C(=O)CN1CCN(C(C)C)CC1)CC2 | 6.08% | -1.39% | -1.15% | 31.6% | 73.7% | 4.53% | 11.8% | -1.09% | 0.82% | 3.25%
Cc1cc(O)cc(C)c1/C=C/c1cncc(C(=O)OC(C)(C)C)c1 | 12.1% | 8.51% | 8.66% | 6.94% | 10.4% | 14.1% | 58.6% | 10.2% | 43.4% | -0.49%
Nc1nccc(-c2c(-c3ccc(F)cc3)ncn2C2CCNCC2)n1 | 18.1% and 7.68% | 7.21% | -1.75% and 1.85% | 1.07% and 4.79% | 8.31% and 7.82% | -4.6% and -5.2% | 0.47% and 5.61% | -1% and 0.6% | 1.09% and -0.34% | 0.33% and 1.19%
CCN1CCC(C(=O)Nc2n[nH]c3nnc(-c4cccc(F)c4F)cc23)CC1 | 3.53% | 0.53% | 0.25% | -1.03% | 3.74% | -1.14% | -2.38% | 1.44% | 2.12% | 0.98%
NC(=O)c1ccc2c(-c3ccnc(NCCCO)n3)c(-c3ccc(F)cc3)nn2c1 | 19.4% | 2.03% | 9.13% | 8.51% | 10.6% | 0.24% | 12.9% | 15% | 4.79% | -5.36%
CNC(=O)c1sc(-n2cnc3cc(OC)c(OC)cc32)cc1OCc1ccccc1C(F)(F)F | 14.2% | 1.42% | 3.32% | 3.19% | 5.06% | 6.71% | 8.35% | -1.1% | 0.5% | -0.5%
